These sequences were tested against PDE1C (assay: pooled miR-30 sensor sort-seq; sequence = guide strand). Conditions: shRNA.

First: TTTGAAGTCACCATTCTGTTGC
Second: TTTCTTTGAATCATTTCCGATG
The sensor-assay potency score (higher = more potent) of the first is higher: 0.443 for the first, -0.853 for the second.

Compared with AATTGTTTGACCAAAGACCGTA, TGAACGATGCTCTTGAACCGGG is lower in sensor-assay potency score (higher = more potent): 0.319 for the first, -0.343 for the second.

Compared with TTTTCCTCTGCTTCCTTCTTGG, TTTTCTTTGAATCATTTCCGAT is lower in sensor-assay potency score (higher = more potent): -0.143 for the first, -1.12 for the second.

Compared with TAGAGTGATCCTTCTTGTCTGT, TAAGATCTACCACTGAAGCTTC is lower in sensor-assay potency score (higher = more potent): 0.0178 for the first, -0.318 for the second.

Sequence TTGAGTAAAAATCTCACGTTGT has a sensor-assay potency score (higher = more potent) of 0.531.

The sequences below were run against PDE8B in the same assay as above. Conditions: shRNA.

Compared with TACAATAATTTCATGATGCTTA, ATCGCTCTGACTATCTTCCTTT is higher in sensor-assay potency score (higher = more potent): -0.231 for the first, -0.16 for the second.

Going from TATATTTATAACCTTTGTGATG to ATTGATTATATTTATAACCTTT, the sensor-assay potency score (higher = more potent) rises from -1.47 to -0.571.

Compared with TCTTAGTAAACACATACTCGTT, AATCTCTAGAACTCTGTCCAAG is lower in sensor-assay potency score (higher = more potent): -0.91 for the first, -1.58 for the second.

Going from TTAAAAACTCACATACTCCAAA to TTGCATTCACAGTCGCTGCCTT, the sensor-assay potency score (higher = more potent) rises from -0.433 to -0.0743.

Going from TAGCAAGCAATTATGCTGCTAT to TAAACACATACTCGTTTCCTGA, the sensor-assay potency score (higher = more potent) falls from 0.445 to -0.83.

Going from TTCATCTTTGGTACCCAGCTGA to TTAGTAAACACATACTCGTTTC, the sensor-assay potency score (higher = more potent) falls from -0.0849 to -0.767.

What follows are sequences tested against PDGFRB in the same assay as above. Conditions: shRNA.

First: TAGTCCACCGACTCGTCCTTGC
Second: TTGATCAAAGTTGCTCGGCAGG
The sensor-assay potency score (higher = more potent) of the first is higher: -0.654 for the first, -0.679 for the second.

First: TTGGTCAGTGTGAGCACGCTGG
Second: TAGCACTGGAGACTCGTTGATC
The sensor-assay potency score (higher = more potent) of the first is higher: -0.355 for the first, -0.385 for the second.

Going from TTTGATGGCATTGTAGAACTGC to TCTTTTTGTAACCTTCGCCCAA, the sensor-assay potency score (higher = more potent) falls from 0.772 to -0.683.

Going from TTGCTGTAGAGCTCCGCGCTGG to TTGACGGCCACTTTCATCGTGG, the sensor-assay potency score (higher = more potent) rises from -0.717 to -0.193.

Compared with AAAGTCACAGATCTTGACCAGC, TCAGCTCTGACACATACCGGGT is lower in sensor-assay potency score (higher = more potent): -0.788 for the first, -1.42 for the second.

In the case of TAACAGGAGAGACAGCAACAGC, the sensor-assay potency score (higher = more potent) is reported as -1.23.

Each sequence was assayed against PDIA5 in the same assay as above. Conditions: shRNA.

TACTTTTCTGCGAACTTCCCAT and TTTGACACAGTCAACAGCGGCA are the same in sensor-assay potency score (higher = more potent): -0.283 for the first, -0.283 for the second.

First: TTCTTCTTCAGGGTCTCCCGGA
Second: TCAACCTTTTTGTCCTTCGGGC
The sensor-assay potency score (higher = more potent) of the first is lower: -0.62 for the first, -0.306 for the second.

Going from TTGCACATGCTGCACCAGGGGG to TCATACTGGAACAAGAACCGTC, the sensor-assay potency score (higher = more potent) rises from -1.31 to 0.647.

Going from TTCAACGTAGGAAACTCTGAGA to TAGTCTTTCATGGTCTCCCTCC, the sensor-assay potency score (higher = more potent) falls from -0.249 to -0.586.

Source: the OligoGym collection
